About 17,000 (4.7%) of roughly 360,000 compounds were called active. Roughly 5% stayed inconclusive and do not appear here. The full list was thinned out, with actives kept by preference. Unmarked numbers belong to inactive results. Cut-off read from the data, not from the text of the source: active = activity change below about -50%; inconclusive = mostly about -30% to -49%; inactive = weaker than that.
% is set by controls: 0 for no effect and ±100 for the full control effect.

The assay is described as follows: qHTS for Inhibitors of Inflammasome Signaling: IL-1-beta AlphaLISA Primary Screen. To be noted: THP-1 LPS/ATP IL-1B secretion, 16 h; at 57.5 µM, active compounds read low. The gist of the method: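 Secreted IL-1B measured by AlphaLISA bead assay after 16 h compound exposure of THP-1 cells; compounds (final up to 57.5 uM) added 1 h before LPS (250 ng/mL) and ATP (1.25 mM) stimulation; lower signal means less secretion.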
For the molecule `O=[N+]([O-])c1ccccc1/C=C/CN1CCCC(CO)C1` (stereo not drawn), the activity change was -11.3%.

As to `O=C(Nc1ccc(Cl)cc1)N1CCc2[nH]c3ccccc3c2C1`, the activity change is -18.5%.

As for `CCN(CC)CCn1c2ccc(Cl)cc2c2nc(C)sc21`, the activity change is -29.9%. With `CCOc1ccc2[nH]c(=S)sc2c1` the figure was 32.5%; with `CCc1ccccc1NC1c2ccccc2C(=O)N1c1cccnc1` (stereo not drawn), 0%; with `C/C(=N\N(C)C)c1ccc(OCCOc2ccc([N+](=O)[O-])cc2)cc1`, -52.7% (active). `CC(C)CNS(=O)(=O)c1ccc(C(=O)Nc2ccc3c(c2)OCO3)cc1`: the activity change is -5.7%. With `CCOC(=O)C1=C(CCc2ccccc2)NC(=O)NC1c1ccc2ccccc2c1` (stereo not drawn), the activity change was -52.7% (active). With `CC(C)(O)C#Cc1ccc(CN2CCC(CO)(CCc3ccccc3)CC2)cc1` the figure was -1.38%; with `CCOC(=O)c1c(-c2ccccc2)oc2cc(Br)c(O)cc12`, 0%; with `NC(N)=Nc1nc(-c2ccccc2)c2cc(Cl)ccc2n1`, -81.6% (active). As for `O=C(NNc1nc(N2CCCC2)nc(N2CCCC2)n1)c1ccccc1`, the activity change was -0.122%. As to `COCCNC(=O)CSc1nc2sccc2c(=O)n1-c1ccccc1`, the activity change was 14%.

Consider `COc1cccc(OCc2nnc3n2N=C(c2ccccc2)C(CC(=O)O)S3)c1` (stereo not drawn), for which the activity change was 29.1%. With `Cc1nc2ccccc2nc(C)c1=NOCc1ccc(Cl)cc1Cl` the figure was 0%; with `O=S(=O)(Cc1ccc(Cl)cc1Cl)c1ccc(Cl)cc1`, -1.43%; with `O=C(c1cccnc1)N(Cc1ccccc1)C(=O)c1cccnc1`, 33%. Then `OCC(CO)(CO)NCc1ccc(-c2ccccc2)cc1`, with 6.61%; and `O=C(c1ccc2ccccc2n1)N1CCN(c2ccccc2Cl)CC1`, with -2.41%.

Take `CCOC(=O)C1(C)CCCN(C(=O)c2cccc(Cl)c2)C1` (stereo not drawn): the activity change was 37%. Consider `COCCCn1c(=O)/c(=C/c2ccccc2OC(C)C)s/c1=C(\C#N)C(=O)Nc1ccc(C(=O)O)cc1`, for which the activity change was -11.6%. `CCCC(=O)N1CCC1(C)C(=O)Nc1ccc(-n2cncn2)cc1` (stereo not drawn): the activity change is 0.196%.

As to `Cc1cc(Cl)ccc1OCCCC(=O)NCc1ccncc1`, the activity change is -6.96%.
